This note sets out measurements from PubChem BioAssay.

The subject of test [1] is Human papillomavirus type 1a protein E7 (residues 44-93). In words: small molecules binding HPV E7 44-93 – biochemical, small-molecule microarray, residues 44-93, 635 nm fluorescence, primary screen (AID 1108).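 Further: E7 fragment applied at 1 µg/mL in TBST for 1 h at 4 C; score combines spot fluorescence with its signal to noise ratio.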 The note with it: fluorescence 635 nm, higher = more signal.
A short description of test [2]: hepatitis C replication reporter changes, two-sided – Huh7 cells, luciferase reporter, HCV replication inhibitor project, primary screen (AID 1109).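 Further: huh7 hepatoma cells harbouring a luciferase neomycin HCV replicon reporter; luciferase luminescence as measure of HCV replicon replication; test concentration not given here.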 The note with it: Huh7 HCV replicon luciferase reporter, 48 h; higher = more signal. (In general: A reporter such as luciferase makes a cellular process visible.)
Test [3] addresses Left-right determination factor 2 (Homo sapiens) (UniProt O00292). Put plainly: small molecules binding LEFTY2 protein – biochemical, small-molecule microarray, 635 nm fluorescence scan, primary screen (AID 1110). As to conditions: higher = more signal.
The target of test [4] is Calmodulin-1 (Homo sapiens) (UniProt P0DP23). Put plainly: small molecules binding calmodulin-1 with EGTA – biochemical, small-molecule microarray, Cy5-labelled CALM1, profiling panel (AID 1111).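 Further: labelled calmodulin applied in Tris saline Tween buffer holding calcium plus EGTA and DTT.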 The note with it: Cy5-CALM1 binding fluorescence, higher = more signal.
Test [5] has the same target. In words: small molecules binding Ca-loaded calmodulin-1 – biochemical, small-molecule microarray, Cy5-labelled CALM1, plus calcium, artefact control for SMM control-protein annotation, profiling panel (AID 1112).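 Further: score merges spot fluorescence with signal to noise from triplicate slides.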 The note with it: Cy5-CALM1 binding fluorescence, higher = more signal.
Test [6] can be described thus: probe aWnt5a binding to arrayed compounds – biochemical, biotinylated probe, 635/667 nm fluorescence, primary screen (AID 1113).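 Further: score merges 667 nm fluorescence intensity with signal-to-noise per printed feature.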 As to conditions: small-molecule microarray, higher = more signal.
Test [7] in a line: probe aShh binding to arrayed compounds – biochemical, biotinylated probe, 635/667 nm fluorescence, primary screen (AID 1114).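 Further: probe is biotin-labelled aShh protein from a stem cell growth factor screen; measures binding of labelled protein to compounds printed on the slide; score merges feature fluorescence at 667 nm with signal-to-noise.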 The note with it: small-molecule microarray, higher = more signal.
Test [8] is described as follows: probe aNog binding to arrayed compounds – biochemical, biotinylated probe, 635/667 nm fluorescence, primary screen (AID 1115).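 Further: probe is biotinylated aNog protein used at 0.15 µg/mL for 1 h at 4 C; z-score combines 667 nm fluorescence of each spot with its signal to noise.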 As to conditions: small-molecule microarray, higher = more signal.
Test [9] has as its target Torsin-1A-interacting protein 1 (Homo sapiens) (UniProt Q5JTV8). In words: compound microarray binding of lysate hLAP1 – cell lysate, small-molecule microarray, COS7 lysate, 635/667 nm fluorescence, primary screen (AID 1116). The note with it: 635 nm fluorescence, higher = more signal.
The target of test [10] is Alpha-bungarotoxin (Bungarus multicinctus) (UniProt P60615). In words: compounds binding labelled alpha-BTX control protein – biochemical, small-molecule microarray, Alexa647 label, 635/667 nm fluorescence, artefact control for SMM control protein annotation, profiling panel (AID 1117). As to conditions: alpha-BTX-A647 binding fluorescence, higher = more signal.
Alpha-bungarotoxin (Bungarus multicinctus), sequence (P60615 whole entry, looked up): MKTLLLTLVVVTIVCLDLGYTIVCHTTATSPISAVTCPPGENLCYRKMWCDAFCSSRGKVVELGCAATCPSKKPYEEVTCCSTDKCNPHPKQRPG
In the next test the target is Albumin (Bos taurus) (UniProt P02769). Put plainly: compounds binding labelled BSA control protein – biochemical, small-molecule microarray, Alexa647 label, 635/667 nm fluorescence, artefact control for SMM control protein annotation, profiling panel (AID 1118).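 Further: score merges 667 nm emission intensity and signal-to-noise per printed compound spot.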 As to conditions: BSA-A647 binding, fluorescence 635 nm, higher = more signal.
Albumin (Bos taurus), sequence (P02769 whole entry, looked up): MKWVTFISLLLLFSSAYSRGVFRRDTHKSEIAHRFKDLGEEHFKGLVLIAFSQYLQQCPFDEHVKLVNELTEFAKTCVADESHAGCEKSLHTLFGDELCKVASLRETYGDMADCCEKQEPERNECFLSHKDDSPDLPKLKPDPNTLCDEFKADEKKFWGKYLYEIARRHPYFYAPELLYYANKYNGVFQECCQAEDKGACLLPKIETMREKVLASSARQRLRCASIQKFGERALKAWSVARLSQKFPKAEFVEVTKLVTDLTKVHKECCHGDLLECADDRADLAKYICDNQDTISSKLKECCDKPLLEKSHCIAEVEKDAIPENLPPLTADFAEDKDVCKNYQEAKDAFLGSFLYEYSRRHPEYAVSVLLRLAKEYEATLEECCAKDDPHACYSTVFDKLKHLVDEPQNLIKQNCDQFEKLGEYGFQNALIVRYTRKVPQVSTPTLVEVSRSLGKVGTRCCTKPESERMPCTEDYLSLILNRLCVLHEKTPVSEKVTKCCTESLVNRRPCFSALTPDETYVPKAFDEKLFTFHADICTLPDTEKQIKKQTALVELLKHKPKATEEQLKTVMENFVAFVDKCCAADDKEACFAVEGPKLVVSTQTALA
Test [11] can be described thus: probe aXIP binding to arrayed compounds – biochemical, NeuroSMM set, 635/667 nm fluorescence, primary screen (AID 1119).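 Further: probe is the protein aXip251-270 applied at 1 µg/mL to compound-printed slides; binding of probe to printed compounds measured as 667 nm fluorescence plus signal to noise.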 As to conditions: small-molecule microarray, higher = more signal, called active from +8 up or from −8 down.
Test [12] can be described thus: probe aNOTCH3 binding on compound microarray – biochemical, small-molecule microarray, 635/667 nm fluorescence, primary screen (AID 1120).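 Further: probe is a biotin-tagged antibody raised against NOTCH3 rather than NOTCH3 protein; score merges spot fluorescence near 667 nm with spot signal to noise.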 The note with it: higher = more signal.
Test [13] is described as follows: probe aNOTCH2 binding on compound microarray – biochemical, small-molecule microarray, 635/667 nm fluorescence, primary screen (AID 1121).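 Further: score merges feature fluorescence read at 667 nm with its signal to noise.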 The note with it: higher = more signal.
Test [14] concerns the target Carbonic anhydrase 2 (Homo sapiens) (UniProt P00918). In words: compounds binding carbonic anhydrase 2 – biochemical, small-molecule microarray, Alexa647-labelled CAII, profiling panel (AID 1122). As to conditions: CAII-A647 binding fluorescence, higher = more signal.
Test [15] in a line: COS7 lysate on small-molecule microarray, probe aHis, 635 nm (AID 1123).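 Further: z-score combines 667nm fluorescence intensity with signal-to-noise per printed compound spot.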 As to conditions: COS7 cell lysate, fluorescence, higher = more signal.
Test [16] is described as follows: probe aLAP1 signal on lysate-treated microarray – cell lysate, small-molecule microarray, COS7 lysate, primary screen (AID 1124).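 Further: lysate comes from COS7 cells expressing LAP1 and is applied at 0.3 µg/mL; score merges spot fluorescence near 667 nm with signal-to-noise over triplicate slides.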 As to conditions: probe aLAP1, fluorescence, higher = more signal.
For a further test, the system named is Sam68 (KHDRBS1). In words: compounds binding KHDRBS1 protein – biochemical, small-molecule microarray, 635 nm fluorescence, primary screen (AID 1125).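 Further: score merges 667 nm channel intensity with signal to noise over triplicate slides.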 The note with it: higher = more signal.
The subject of test [17] is Chordin-like protein 2 (CHRDL2). Put plainly: compounds binding chordin-like 2 – biochemical, small-molecule microarray, 635 nm fluorescence, primary screen (AID 1126).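 Further: printed compound slides probed with Chrdl2 protein at 4 µg/mL for 1 h at 4 C; score merges 667 nm emission intensity with signal to noise over three replicate slides.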 As to conditions: fluorescence 635 nm, higher = more signal.
Test [18] deals with Concanavalin-A (Canavalia ensiformis) (UniProt P02866). Put plainly: compounds binding concanavalin A lectin – biochemical, small-molecule microarray, Alexa647 label, 635 nm, artefact control for SMM control protein annotation, primary screen (AID 1127).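 Further: z combines 667 nm emission intensity with signal-to-noise across three replicate slides.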 The note with it: ConA-A647 binding fluorescence, higher = more signal.
Concanavalin-A (Canavalia ensiformis), sequence (P02866 whole entry, looked up): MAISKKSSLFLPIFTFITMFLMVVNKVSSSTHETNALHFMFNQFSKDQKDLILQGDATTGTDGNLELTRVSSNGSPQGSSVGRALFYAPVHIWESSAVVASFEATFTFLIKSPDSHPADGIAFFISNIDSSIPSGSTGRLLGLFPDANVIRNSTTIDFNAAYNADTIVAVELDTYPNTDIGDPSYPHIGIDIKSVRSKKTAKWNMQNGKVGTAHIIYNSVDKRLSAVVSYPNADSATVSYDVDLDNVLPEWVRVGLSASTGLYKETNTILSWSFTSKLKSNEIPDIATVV

The structures appear in SMILES notation. The source made the active and inactive calls.

Torsin-1A-interacting protein 1 (Homo sapiens), sequence (Q5JTV8 whole entry, looked up): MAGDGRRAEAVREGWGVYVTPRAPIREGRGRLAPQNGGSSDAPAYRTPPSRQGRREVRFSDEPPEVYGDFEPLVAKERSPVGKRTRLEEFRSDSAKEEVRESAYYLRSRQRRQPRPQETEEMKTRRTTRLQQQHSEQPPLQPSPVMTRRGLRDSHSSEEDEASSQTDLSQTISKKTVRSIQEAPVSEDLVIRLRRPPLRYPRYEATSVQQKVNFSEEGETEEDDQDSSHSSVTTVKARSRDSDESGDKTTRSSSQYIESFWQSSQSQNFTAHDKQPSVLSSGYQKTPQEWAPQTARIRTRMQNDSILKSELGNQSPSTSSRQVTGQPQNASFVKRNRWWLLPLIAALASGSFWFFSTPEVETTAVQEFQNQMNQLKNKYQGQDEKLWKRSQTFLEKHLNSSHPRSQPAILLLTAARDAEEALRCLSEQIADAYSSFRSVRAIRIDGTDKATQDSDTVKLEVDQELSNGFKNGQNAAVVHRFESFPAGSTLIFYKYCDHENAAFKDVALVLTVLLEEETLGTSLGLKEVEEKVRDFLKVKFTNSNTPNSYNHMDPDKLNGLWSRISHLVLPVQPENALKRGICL
Left-right determination factor 2 (Homo sapiens), sequence (O00292 whole entry, looked up): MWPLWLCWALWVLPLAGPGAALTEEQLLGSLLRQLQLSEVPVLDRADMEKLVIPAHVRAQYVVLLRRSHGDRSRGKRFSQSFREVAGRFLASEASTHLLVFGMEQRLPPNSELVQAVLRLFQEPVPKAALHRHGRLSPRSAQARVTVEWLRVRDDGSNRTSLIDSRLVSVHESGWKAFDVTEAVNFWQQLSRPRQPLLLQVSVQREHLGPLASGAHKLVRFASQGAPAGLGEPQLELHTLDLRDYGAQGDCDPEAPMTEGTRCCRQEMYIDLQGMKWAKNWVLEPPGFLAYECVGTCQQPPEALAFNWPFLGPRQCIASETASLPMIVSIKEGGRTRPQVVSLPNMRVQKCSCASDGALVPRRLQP

As for `CC(=O)n1cc(C(O)C2C=CC3C(=O)N(Cc4ccccc4)C(=O)C3N2n2cnnc2)c2ccccc21` (stereo not given), the composite z-score was -0.179 in test [1]; 0.0796 in test [3]; 0.416 in test [4]; -0.568 in [5]; -0.0721 in [6]; -0.0626 in [7]. For the same compound, the composite z-score in test [8] is -0.305; in test [9], 0.463; in test [10] it was 1.09; with Albumin (Bos taurus), 0.136; in test [12] it was 0.0576; in test [13], -0.0304. Besides, the composite z-score in test [14] is 0.444; in [15], 0.983; in [16], 0.281; in the test on Sam68 (KHDRBS1) it was -0.0572; in test [17], -0.243; in test [18] it was 0.458. Moreover, the z-score in test [2] is -1.49. Also, the composite Z-score in [11] was -0.213 (inactive).

On to `CC=CC(O)C1C=CC2C(=O)N(c3ccccc3)C(=O)C2N1Nc1ccc([N+](=O)[O-])cc1` (stereo not given), for which the composite z-score was 1.21 in test [1]; 0.382 in test [3]; -0.107 in test [4]; -0.654 in test [5]; -0.0685 in test [6]; 0.0469 in test [7]. Moreover, the composite z-score in test [8] was -0.124; in test [9] it was 0.643; in test [10] it was 0.529; with Albumin (Bos taurus), 0.0015; in [12], -0.0044; in [13], -0.123. In addition, the composite z-score came to 0.661 in test [14]; 0.657 in test [15]; 0.865 in test [16]; 0.729 in the test on Sam68 (KHDRBS1); 0.414 in test [17]; 0.217 in [18]. The z-score in [2] came out at 0.0112. Further, in test [11], the composite Z-score is -0.127 (inactive).

Consider `COc1cc2c(cc1OC)CN(C(=O)[C@H]1[C@@H]3C(=O)O[C@@H](c4ccccc4)[C@@H](c4ccccc4)N3[C@@H](c3ccc(OCCO)cc3)[C@]13C(=O)Nc1ccc(C#CCCO)cc13)CC2`, for which the composite z-score is 1.43 in [1]; 0.509 in [3]; 1.23 in test [4]; 0.642 in [5]; 0.0668 in [6]; -0.0146 in test [7]. In addition, the composite z-score in [8] is 0.033; in test [9], 1.02; in test [10] it was 1.72; with Albumin (Bos taurus), 0.592; in test [12] it was 0.0418; in test [13], 0.0292. Also, the composite z-score in test [14] was found to be 0.434; in test [15], 2.2; in test [16], 1.25; in the test with Sam68 (KHDRBS1), 1.29; in test [17], 0.0602; in [18], 1.11. Also, the z-score in test [2] was -0.563. For the same compound, the composite Z-score in test [11] is 0.524 (inactive).

As for `COc1ccc([Si](C)(C)[C@H]2[C@H](CCn3cc([C@H](O)c4ccccc4)nn3)O[C@@]3(C(=O)N(Cc4ccc(N5CCC5=O)cc4)c4ccccc43)[C@@H]2C)cc1`, the composite z-score in test [1] was 0.73; in test [3] it was 0.656; in [4], -0.468; in [5], -0.217; in test [6] it was -0.16; in [7] it was -0.138. In addition, the composite z-score in [8] is -0.103; in test [9], 0.273; in test [10] it was 0.54; in the test with Albumin (Bos taurus), 0.0383; in test [12], -0.0647; in [13], -0.167. In addition, the composite z-score amounted to 0.0133 in [14]; 0.418 in test [15]; 0.142 in test [16]; 0.654 in the test on Sam68 (KHDRBS1); 0.786 in [17]; 0.672 in test [18]. Also, the z-score in test [2] is -0.917. Besides, the composite Z-score in test [11] is -0.128 (inactive).

On to `COC(=O)C1(Cc2ccccc2)C=C2C(=C(C(C)C)C(=O)C2C)CN1` (stereo not given), for which the composite z-score in test [1] was -0.549; in [3], -1.41; in test [4] it was 1.09; in test [5], 1.54; in test [6], 0.152; in [7] it was 0.109. The composite z-score was 0.593 in test [8]; 1.73 in test [9]; -0.473 in [10]; 0.628 with Albumin (Bos taurus); 0.183 in test [12]; 0.168 in test [13]. The composite z-score in test [14] is 0.676; in [15] it was 1.62; in test [16], 0.6; in the test on Sam68 (KHDRBS1) it was -1.52; in test [17] it was -1.3; in test [18], -1.83. Moreover, in test [2], the z-score was -0.735. Further, in test [11], the composite Z-score was 2.34 (inactive).

As for `COCCOC(=O)N1C(=O)[C@@]2(c3cc(C#CC4=CCCCC4)ccc31)[C@H](C(=O)N1CCN(c3ncccn3)CC1)[C@H]1C(=O)O[C@H](c3ccccc3)[C@H](c3ccccc3)N1[C@@H]2c1ccc(O)cc1`, the composite z-score is 0.683 in test [1]; 0.557 in test [3]; 0.951 in test [4]; 0.727 in test [5]; -0.0685 in [6]; 0.258 in [7]. Besides, the composite z-score was 0.0234 in test [8]; 1.28 in [9]; 1.45 in test [10]; 0.649 in the test with Albumin (Bos taurus); 0.061 in [12]; -0.0304 in test [13]. For the same compound, the composite z-score is 0.541 in test [14]; 1.09 in test [15]; 0.615 in test [16]; 1.29 in the test on Sam68 (KHDRBS1); 0.204 in test [17]; 1.13 in test [18]. Also, the z-score in test [2] was -1.46. The composite Z-score in [11] is 0.215 (inactive).
